According to PubChem BioAssay AID1159580 (chemical genetic matrix, 2015):
Out of some 5,500 compounds screened, about 2,000 (36%) were called active. Roughly 18% stayed inconclusive and do not appear here. No stated cut-off is given here; in the data, active means normalized growth mostly below about 0.91 (no sharp cut-off); inconclusive means no clear call, values can overlap the other calls; inactive means mostly above about 0.92. The list shows a part of the results.

Experiment: chemical genetic growth profiling, strain panel (AID 1159580);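 further: tested at 20 µM; growth read once vehicle control cultures reached saturation at 30 °C; 1 = growth at the plate median or of vehicle wells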
Details: growth OD

Measured: normalized growth

CC(C(=O)O)c1ccc(N2Cc3ccccc3C2=O)cc1 (configuration not stated)
active: S. cerevisiae deletion strains, locus YNL322C, strain KRE1 (second series), stronger effect = lower value 0.818
inactive: S. cerevisiae deletion strains, locus YKL009W, strain mrt4, stronger effect = lower value 0.998 | S. cerevisiae deletion strains, locus YKL068W, stronger effect = lower value 1 | S. cerevisiae deletion strains, locus YKL085W, strain MDH1 (second series), stronger effect = lower value 0.99 | S. cerevisiae deletion strains, locus YKL085W, strain MDH1, stronger effect = lower value 0.99 | S. cerevisiae deletion strains, locus YKL160W, strain elf1, stronger effect = lower value 0.986 | S. cerevisiae deletion strains, locus YKL190W, strain CNB1, stronger effect = lower value 1.01 | S. cerevisiae deletion strains, locus YKR001C, strain vps1, stronger effect = lower value 0.976 | S. cerevisiae deletion strains, locus YKR026C, strain gcn3, stronger effect = lower value 0.986 | S. cerevisiae deletion strains, locus YKR091W, strain srl3, stronger effect = lower value 0.983 | S. cerevisiae deletion strains, locus YLL001W, strain dnm1, stronger effect = lower value 0.96 | S. cerevisiae deletion strains, locus YLL026W, stronger effect = lower value 0.988 | S. cerevisiae deletion strains, locus YLL041C, strain sdh2, stronger effect = lower value 0.99 | S. cerevisiae deletion strains, locus YLR027C, strain aat2, stronger effect = lower value 0.985 | S. cerevisiae deletion strains, locus YLR039C, strain RIC1, stronger effect = lower value 0.994 | S. cerevisiae deletion strains, locus YLR058C, strain SHM2, stronger effect = lower value 1.01 | S. cerevisiae deletion strains, locus YLR102C, strain apc9, stronger effect = lower value 0.992 | S. cerevisiae deletion strains, locus YLR113W, strain HOG1, stronger effect = lower value 0.984 | S. cerevisiae deletion strains, locus YLR221C, strain rsa3, stronger effect = lower value 0.928 | S. cerevisiae deletion strains, locus YLR258W, strain gsy2, stronger effect = lower value 0.976 | S. cerevisiae deletion strains, locus YLR262C, strain YPT6 (second series), stronger effect = lower value 0.966 | S. cerevisiae deletion strains, locus YLR262C, strain YPT6, stronger effect = lower value 1.03 | S. cerevisiae deletion strains, locus YLR268W, strain sec22, stronger effect = lower value 0.997 | S. cerevisiae deletion strains, locus YLR320W, strain mms22, stronger effect = lower value 0.918 | S. cerevisiae deletion strains, locus YLR330W, strain CHS5, stronger effect = lower value 1.01 | S. cerevisiae deletion strains, locus YLR342W, strain FKS1 (second series), stronger effect = lower value 1.01 | S. cerevisiae deletion strains, locus YLR342W, strain FKS1, stronger effect = lower value 0.981 | S. cerevisiae deletion strains, locus YLR357W, strain rsc2, stronger effect = lower value 0.957 | S. cerevisiae deletion strains, locus YLR370C, strain arc18, stronger effect = lower value 0.974 | S. cerevisiae deletion strains, locus YLR371W, strain rom2, stronger effect = lower value 0.995 | S. cerevisiae deletion strains, locus YLR384C, strain iki3, stronger effect = lower value 0.984 | S. cerevisiae deletion strains, locus YLR418C, strain cdc73, stronger effect = lower value 0.951 | S. cerevisiae deletion strains, locus YML016C, strain PPZ1, stronger effect = lower value 1.02 | S. cerevisiae deletion strains, locus YML032C, strain rad52, stronger effect = lower value 0.975 | S. cerevisiae deletion strains, locus YML120C, strain ndi1, stronger effect = lower value 0.934 | S. cerevisiae deletion strains, locus YML124C, strain tub3, stronger effect = lower value 0.993 | S. cerevisiae deletion strains, locus YMR058W, strain fet3, stronger effect = lower value 0.984 | S. cerevisiae deletion strains, locus YMR078C, strain ctf18, stronger effect = lower value 0.995 | S. cerevisiae deletion strains, locus YMR125W, strain sto1, stronger effect = lower value 0.973 | S. cerevisiae deletion strains, locus YMR129W, stronger effect = lower value 0.986 | S. cerevisiae deletion strains, locus YMR205C, strain PFK2, stronger effect = lower value 0.98 | S. cerevisiae deletion strains, locus YMR223W, strain ubp8, stronger effect = lower value 0.98 | S. cerevisiae deletion strains, locus YMR231W, strain pep5, stronger effect = lower value 0.988 | S. cerevisiae deletion strains, locus YMR307W, strain GAS1, stronger effect = lower value 1.07 | S. cerevisiae deletion strains, locus YNL067W, strain RPL9B, stronger effect = lower value 1.01 | S. cerevisiae deletion strains, locus YNL071W, strain lat1, stronger effect = lower value 0.999 | S. cerevisiae deletion strains, locus YNL153C, strain GIM3, stronger effect = lower value 1.01 | S. cerevisiae deletion strains, locus YNL183C, strain NPR1, stronger effect = lower value 0.941 | S. cerevisiae deletion strains, locus YNL209W, strain ssb2, stronger effect = lower value 0.973 | S. cerevisiae deletion strains, locus YNL233W, strain BNI4, stronger effect = lower value 1.01 | S. cerevisiae deletion strains, locus YNL248C, strain rpa49, stronger effect = lower value 0.968 | S. cerevisiae deletion strains, locus YNL250W, strain rad50, stronger effect = lower value 1.01 | S. cerevisiae deletion strains, locus YNL271C, strain bni1, stronger effect = lower value 0.984 | S. cerevisiae deletion strains, locus YNL298W, strain CLA4, stronger effect = lower value 0.981 | S. cerevisiae deletion strains, locus YNL307C, strain MCK1, stronger effect = lower value 0.986 | S. cerevisiae deletion strains, locus YNL322C, strain KRE1, stronger effect = lower value 1.01 | S. cerevisiae deletion strains, locus YNR049C, strain mso1, stronger effect = lower value 0.987 | S. cerevisiae deletion strains, locus YNR052C, strain pop2, stronger effect = lower value 0.989 | S. cerevisiae deletion strains, locus YOL006C, strain TOP1, stronger effect = lower value 0.975 | S. cerevisiae deletion strains, locus YOL012C, strain htz1 1.17 | S. cerevisiae deletion strains, locus YOL147C, strain pex11, stronger effect = lower value 0.991 | S. cerevisiae deletion strains, locus YOR001W, strain rrp6, stronger effect = lower value 0.981 | S. cerevisiae deletion strains, locus YOR061W, strain CKA2, stronger effect = lower value 1.02 | S. cerevisiae deletion strains, locus YOR069W, strain VPS5, stronger effect = lower value 1.01 | S. cerevisiae deletion strains, locus YOR070C, strain gyp1, stronger effect = lower value 0.982 | S. cerevisiae deletion strains, locus YOR080W, strain dia2, stronger effect = lower value 0.987 | S. cerevisiae deletion strains, locus YOR083W, strain WHI5, stronger effect = lower value 0.965 | S. cerevisiae deletion strains, locus YOR106W, strain vam3, stronger effect = lower value 0.957 | S. cerevisiae deletion strains, locus YOR136W, strain idh2, stronger effect = lower value 0.991 | S. cerevisiae deletion strains, locus YOR144C, strain elg1, stronger effect = lower value 0.995 | S. cerevisiae deletion strains, locus YOR184W, strain ser1, stronger effect = lower value 0.963 | S. cerevisiae deletion strains, locus YOR231W, strain MKK1, stronger effect = lower value 0.973 | S. cerevisiae deletion strains, locus YOR265W, strain rbl2, stronger effect = lower value 0.982 | S. cerevisiae deletion strains, locus YOR270C, strain vph1, stronger effect = lower value 1.03 | S. cerevisiae deletion strains, locus YOR290C, strain snf2, stronger effect = lower value 0.917 | S. cerevisiae deletion strains, locus YOR316C, strain cot1, stronger effect = lower value 0.998 | S. cerevisiae deletion strains, locus YPL051W, strain arl3, stronger effect = lower value 0.995 | S. cerevisiae deletion strains, locus YPL078C, strain atp4, stronger effect = lower value 0.984 | S. cerevisiae deletion strains, locus YPL106C, strain sse1, stronger effect = lower value 0.984 | S. cerevisiae deletion strains, locus YPL240C, strain hsp82, stronger effect = lower value 0.99 | S. cerevisiae deletion strains, locus YPL256C, strain CLN2, stronger effect = lower value 0.984 | S. cerevisiae deletion strains, locus YPR119W, strain clb2, stronger effect = lower value 0.993 | S. cerevisiae deletion strains, locus YPR141C, strain kar3, stronger effect = lower value 1.01 | S. cerevisiae deletion strains, locus YPR163C, strain tif3, stronger effect = lower value 0.996 | S. cerevisiae deletion strains, locus YPR167C, strain met16, stronger effect = lower value 0.982 | S. cerevisiae deletion strains, strain wtn01, stronger effect = lower value 0.987 | S. cerevisiae strains, strain wild type, stronger effect = lower value 1.01
